Assay results: PubChem BioAssay (NCI)
The panel holds about 79,000 compounds, 15% with a hit somewhere; the sample as a whole holds those more often. Values without a mark were called inactive. Activity calls are given as the source filed them. Cut-off read from the data, not from the text of the source: active = growth inhibition above about 70%; inactive = the rest.

Key:
[1] = NCI Yeast Anticancer Drug Screen. Data for the rad52 strain (AID 147);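 note: 0% = growth of vehicle-treated control cultures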; conditions: S. cerevisiae rad52 mutant growth inhibition, active compounds read high
Method in brief: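 The repair-mutant yeast strain was incubated with compounds, then growth was read and inhibition derived relative to vehicle.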

[2] = NCI Yeast Anticancer Drug Screen. Data for the wt1 strain (AID 149);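 note: 0% = growth of vehicle-treated wt1 cultures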; conditions: S. cerevisiae wt1 strain (SPY 50644) growth inhibition, active compounds read high
Method in brief: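 Readout: yeast growth inhibition, normalised to vehicle controls, in the wt1 strain exposed to test compounds.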

[3] = NCI Yeast Anticancer Drug Screen. Data for the rad50EPP+ strain (AID 151);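 note: 0% = growth of vehicle-treated control cultures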; conditions: S. cerevisiae rad50 mutant strain, active compounds read high
Method in brief: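 Vehicle-normalised growth inhibition; rad50EPP+ yeast strain, altered in DNA damage repair, compound-treated.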

[4] = NCI Yeast Anticancer Drug Screen. Data for the mgt1 strain (AID 153); conditions: S. cerevisiae mgt1 mutant growth inhibition, active compounds read high
Method in brief: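 Vehicle-normalized growth inhibition is determined in mgt1 yeast, a strain selected for a defined alteration in DNA repair or cell cycle control.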

[5] = NCI Yeast Anticancer Drug Screen. Data for the rad50 strain (AID 155);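 note: 0% = growth of vehicle-only cultures of the same strain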; conditions: S. cerevisiae rad50 strain growth inhibition, active compounds read high
Method in brief: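 Compounds were tested on a yeast strain with an engineered DNA damage repair alteration; the reported value is growth inhibition normalised to vehicle treatment.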

[6] = NCI Yeast Anticancer Drug Screen. Data for the mec2-1 strain (AID 157); conditions: S. cerevisiae mec2-1 strain, active compounds read high
Method in brief: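 Mutant yeast (mec2-1) grown with compound; growth inhibition relative to vehicle control reported.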

[7] = NCI Yeast Anticancer Drug Screen. Data for the rad14 strain (AID 159);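 note: 0% = growth of vehicle-treated control cultures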; conditions: S. cerevisiae rad14 strain growth inhibition, active compounds read high
Method in brief: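 Compound-treated yeast with a defined DNA-repair lesion; growth inhibition normalised to vehicle-treated cultures.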

[8] = NCI Yeast Anticancer Drug Screen. Data for the sgs1 mgt1 strain (AID 161);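 note: 0% = growth of cultures given vehicle only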; conditions: S. cerevisiae sgs1 mgt1 strain, active compounds read high
Method in brief: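 Compounds are added to genetically altered yeast, and growth is compared with cultures given vehicle alone to give percent inhibition.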

[9] = NCI Yeast Anticancer Drug Screen. Data for the CLN2oe strain (AID 163);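 note: 0% = growth of vehicle-only control cultures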; conditions: S. cerevisiae CLN2oe strain, active compounds read high
Method in brief: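 Compounds are applied to yeast harbouring a defined cell-cycle control change; reduced growth compared with vehicle-treated controls gives the value.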

[10] = NCI Yeast Anticancer Drug Screen. Data for the cln2 rad14 strain (AID 165);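 note: 0% = growth equal to vehicle treated cultures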; conditions: S. cerevisiae cln2 rad14 strain, active compounds read high
Method in brief: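 Readout is yeast growth inhibition versus vehicle-treated controls, using a strain with cln2 and rad14 alterations exposed to compound.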

[11] = NCI Yeast Anticancer Drug Screen. Data for the bub3 strain (AID 167); conditions: S. cerevisiae bub3 mutant strain, active compounds read high
Method in brief: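 Growth of a checkpoint-deficient yeast mutant is measured after compound exposure. Values represent inhibition relative to vehicle.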

[12] = NCI Yeast Anticancer Drug Screen. Data for the wt2 strain (AID 169);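 note: 0% = growth of vehicle-treated yeast cultures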; conditions: S. cerevisiae wt2 strain growth inhibition, active compounds read high
Method in brief: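 Against vehicle-treated controls, the growth of yeast exposed to each compound was compared, and the inhibition was recorded.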

[13] = NCI Yeast Anticancer Drug Screen. Data for the mlh1 strain (AID 171);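 note: 0% = growth of vehicle-treated control cultures of the same strain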; conditions: S. cerevisiae mlh1 strain growth inhibition, active compounds read high
Method in brief: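 Measured: yeast growth. Reference: vehicle-treated controls. Organism: strain with a defined alteration affecting DNA damage repair or cell cycle control, treated with compound.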

[14] = NCI Yeast Anticancer Drug Screen. Data for the sgs1 strain (AID 173);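 note: 0% = growth of vehicle-only control cultures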; conditions: S. cerevisiae sgs1 mutant, active compounds read high
Method in brief: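 Each compound was added to cultures of the altered yeast strain. Growth was recorded, and inhibition was derived by comparison with vehicle controls.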

[15] = NCI Yeast Anticancer Drug Screen. Data for the mlh1 rad18 strain (AID 175); conditions: S. cerevisiae mlh1 rad18 strain growth inhibition, active compounds read high
Method in brief: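 Genetically defined yeast (DNA repair-deficient) exposed to compounds; growth inhibition determined relative to vehicle.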

[16] = NCI Yeast Anticancer Drug Screen. Data for the rad18 strain (AID 177); conditions: S. cerevisiae rad18 mutant growth inhibition, active compounds read high
Method in brief: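 Vehicle-treated cultures served as the baseline for scoring compound-induced growth inhibition in DNA-repair-mutant yeast.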

[17] = at 5.0 µM (retest, dose inferred, filed as 0.5)
[18] = at 50.0 µM (retest, dose inferred, filed as 5.0)

CCC(=O)OC1CCn2c1nc1c2C(=O)C(C)=C(N2CC2)C1=O (stereo not drawn)
growth inhibition ([1]; at 1.2 µM): -5%
growth inhibition ([1]; at 3.7 µM): 26%
growth inhibition ([1]; at 11.0 µM): 17%
growth inhibition ([1]; at 33.0 µM): 41%
growth inhibition ([1]; at 100.0 µM): 82% (active)
growth inhibition ([2]; at 1.2 µM): 4%
growth inhibition ([2]; at 3.7 µM): -7%
growth inhibition ([2]; at 11.0 µM): -11%
growth inhibition ([2]; at 33.0 µM): -8%
growth inhibition ([2]; at 100.0 µM): 2%
growth inhibition ([3]; at 1.2 µM): 12%
growth inhibition ([3]; at 3.7 µM): 1%
growth inhibition ([3]; at 11.0 µM): -9%
growth inhibition ([3]; at 33.0 µM): 7%
growth inhibition ([3]; at 100.0 µM): 25%
growth inhibition ([4]; at 1.2 µM): 7%
growth inhibition ([4]; at 3.7 µM): -7%
growth inhibition ([4]; at 11.0 µM): -1%
growth inhibition ([4]; at 33.0 µM): 6%
growth inhibition ([4]; at 100.0 µM): 16%
growth inhibition ([5]; at 1.2 µM): 18%
growth inhibition ([5]; at 3.7 µM): -3%
growth inhibition [5, 17]: 48%
growth inhibition ([5]; at 11.0 µM): 18%
growth inhibition ([5]; at 33.0 µM): 34%
growth inhibition [5, 18]: 87% (active)
growth inhibition ([5]; at 50.0 µM): 55.8%
growth inhibition ([5]; at 100.0 µM): 78% (active)
growth inhibition ([6]; at 1.2 µM): -7%
growth inhibition ([6]; at 3.7 µM): -2%
growth inhibition [6, 17]: 38%
growth inhibition ([6]; at 11.0 µM): 6%
growth inhibition ([6]; at 33.0 µM): 20%
growth inhibition [6, 18]: 64%
growth inhibition ([6]; at 50.0 µM): 70.4% (active)
growth inhibition ([6]; at 100.0 µM): 64%
growth inhibition ([7]; at 1.2 µM): 8%
growth inhibition ([7]; at 3.7 µM): 7%
growth inhibition ([7]; at 11.0 µM): 14%
growth inhibition ([7]; at 33.0 µM): 38%
growth inhibition ([7]; at 100.0 µM): 79% (active)
growth inhibition [8, 17]: 20%
growth inhibition [8, 18]: 66%
growth inhibition ([8]; at 50.0 µM): 71.4% (active)
growth inhibition ([9]; at 1.2 µM): -41%
growth inhibition ([9]; at 3.7 µM): -44%
growth inhibition ([9]; at 11.0 µM): -43%
growth inhibition ([9]; at 33.0 µM): -39%
growth inhibition ([9]; at 100.0 µM): -19%
growth inhibition [10, 17]: 14%
growth inhibition [10, 18]: 54%
growth inhibition ([10]; at 50.0 µM): 57.6%
growth inhibition ([11]; at 1.2 µM): 9%
growth inhibition ([11]; at 3.7 µM): -3%
growth inhibition [11, 17]: -24%
growth inhibition ([11]; at 11.0 µM): -9%
growth inhibition ([11]; at 33.0 µM): -14%
growth inhibition [11, 18]: -11%
growth inhibition ([11]; at 50.0 µM): -7.05%
growth inhibition ([11]; at 100.0 µM): 13%
growth inhibition ([12]; at 1.2 µM): -30%
growth inhibition ([12]; at 3.7 µM): -35%
growth inhibition ([12]; at 11.0 µM): -29%
growth inhibition ([12]; at 33.0 µM): -19%
growth inhibition ([12]; at 100.0 µM): 16%
growth inhibition ([13]; at 1.2 µM): 5%
growth inhibition ([13]; at 3.7 µM): 24%
growth inhibition ([13]; at 11.0 µM): -11%
growth inhibition ([13]; at 33.0 µM): -10%
growth inhibition ([13]; at 100.0 µM): 24%
growth inhibition ([14]; at 1.2 µM): 14%
growth inhibition ([14]; at 3.7 µM): 30%
growth inhibition ([14]; at 11.0 µM): 37%
growth inhibition ([14]; at 33.0 µM): 55%
growth inhibition ([14]; at 100.0 µM): 80% (active)
growth inhibition [15, 17]: 45%
growth inhibition [15, 18]: 73% (active)
growth inhibition ([15]; at 50.0 µM): 69%
growth inhibition ([16]; at 1.2 µM): 60%
growth inhibition ([16]; at 3.7 µM): 75% (active)
growth inhibition ([16]; at 11.0 µM): 87% (active)
growth inhibition ([16]; at 33.0 µM): 90% (active)
growth inhibition ([16]; at 100.0 µM): 91% (active)

Cc1cc[n+](C2=C(Nc3cccc(C(F)(F)F)c3)C(=O)c3ccccc3C2=O)cc1
growth inhibition ([1]; at 1.2 µM): 5%
growth inhibition ([1]; at 3.7 µM): 5%
growth inhibition ([1]; at 11.0 µM): 7%
growth inhibition ([1]; at 33.0 µM): 21%
growth inhibition ([1]; at 100.0 µM): 55%
growth inhibition ([2]; at 1.2 µM): 0%
growth inhibition ([2]; at 3.7 µM): 2%
growth inhibition ([2]; at 11.0 µM): 4%
growth inhibition ([2]; at 33.0 µM): 7%
growth inhibition ([2]; at 100.0 µM): 12%
growth inhibition ([3]; at 1.2 µM): 7%
growth inhibition ([3]; at 3.7 µM): 9%
growth inhibition ([3]; at 11.0 µM): 12%
growth inhibition ([3]; at 33.0 µM): 29%
growth inhibition ([3]; at 100.0 µM): 30%
growth inhibition ([4]; at 1.2 µM): -1%
growth inhibition ([4]; at 3.7 µM): 0%
growth inhibition ([4]; at 11.0 µM): 1%
growth inhibition ([4]; at 33.0 µM): 10%
growth inhibition ([4]; at 100.0 µM): 12%
growth inhibition ([5]; at 1.2 µM): 2%
growth inhibition ([5]; at 3.7 µM): 3%
growth inhibition [5, 17]: 10%
growth inhibition ([5]; at 11.0 µM): 8%
growth inhibition ([5]; at 33.0 µM): 34%
growth inhibition [5, 18]: 80% (active)
growth inhibition ([5]; at 50.0 µM): 86.8% (active)
growth inhibition ([5]; at 100.0 µM): 59%
growth inhibition ([6]; at 1.2 µM): 1%
growth inhibition ([6]; at 3.7 µM): 4%
growth inhibition [6, 17]: 8%
growth inhibition ([6]; at 11.0 µM): -17%
growth inhibition ([6]; at 33.0 µM): -14%
growth inhibition [6, 18]: 36%
growth inhibition ([6]; at 50.0 µM): 68.2%
growth inhibition ([6]; at 100.0 µM): 10%
growth inhibition ([7]; at 1.2 µM): 0%
growth inhibition ([7]; at 3.7 µM): -8%
growth inhibition ([7]; at 11.0 µM): -5%
growth inhibition ([7]; at 33.0 µM): 0%
growth inhibition ([7]; at 100.0 µM): 14%
growth inhibition [8, 17]: 6%
growth inhibition [8, 18]: 39%
growth inhibition ([8]; at 50.0 µM): 62%
growth inhibition ([9]; at 1.2 µM): 3%
growth inhibition ([9]; at 3.7 µM): 4%
growth inhibition ([9]; at 11.0 µM): 6%
growth inhibition ([9]; at 33.0 µM): -3%
growth inhibition ([9]; at 100.0 µM): -4%
growth inhibition [10, 17]: 6%
growth inhibition [10, 18]: -4%
growth inhibition ([10]; at 50.0 µM): 46.4%
growth inhibition ([11]; at 1.2 µM): 4%
growth inhibition ([11]; at 3.7 µM): 5%
growth inhibition [11, 17]: 1%
growth inhibition ([11]; at 11.0 µM): 9%
growth inhibition ([11]; at 33.0 µM): 13%
growth inhibition [11, 18]: 49%
growth inhibition ([11]; at 50.0 µM): 46.8%
growth inhibition ([11]; at 100.0 µM): 44%
